# Records with an inconclusive call do not appear. A call without a number means that no potency is given here. Activity calls are given as the source filed them. Calls follow the shape of the full dose curve.
# Test: Cytotoxicity counterscreen for inhibitors of SARS-CoV-2 cell entry (AID 1645845); also: nearly all actives have a fitted effect of over 50% in size
# Settings: cell viability (SARS-CoV-2 entry assay cells); series mostly up to 57.1 µM
# In short: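 Counterscreen run in the same HEK293-ACE2 line as the pseudotyped-particle entry assay, without particles. Viability after 48 h at 37 C was read as ATP luminescence, scaled between cell-containing and cell-free wells.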
# Potency is read from the fitted curve at half-maximal effect.
row,Compound,Potency
1,CC[C@H]1OC(=O)[C@H](C)C(=O)[C@H](C)[C@@H](O[C@H]2O[C@H](C)C[C@H](N(C)C)[C@H]2O)[C@](C)(OC)C[C@@H](C)C(=O)[C@H](C)[C@H]2N(CCCCn3cnc(-c4cccnc4)c3)C(=O)O[C@]12C,inactive
2,NS(=O)(=O)c1ccc(NC(=S)N2CCN(C/C=C/c3ccccc3)CC2)cc1,inactive
3,CC(=O)N1c2ccc(-c3ccc(C(=O)O)cc3)cc2[C@H](Nc2ccc(Cl)cc2)C[C@@H]1C,inactive
4,N#Cc1ccnc(N2C(=O)CC[C@H]2C(=O)N(c2cncc(F)c2)[C@H](C(=O)NC2CC(F)(F)C2)c2ccccc2Cl)c1,inactive
5,C[C@@H]1COCCN1c1cc(=O)n2c(n1)N(Cc1cncc(Cl)c1)[C@H](C(F)(F)F)CC2,inactive
6,CCOC(=O)N[C@@H]1CC[C@@H]2[C@@H](C1)C[C@H]1C(=O)O[C@H](C)[C@H]1[C@H]2/C=C/c1ccc(-c2cccc(F)c2)cn1,inactive
7,CC(Nc1ncnc2nc[nH]c12)c1cc2cccc(Cl)c2c(=O)n1-c1ccccc1 (stereo not given),inactive
8,C=C1C(=O)O[C@@H]2[C@H]3C(C)=CC[C@@]34O[C@@]4(C)CC[C@@H]12,inactive
9,CN(C)Cc1cccc(N=C(c2ccccc2)c2c(O)[nH]c3cc(C(N)=O)ccc23)c1,inactive
10,Cc1[nH]c(/C=C2\C(=O)Nc3ccc(F)cc32)c(C)c1C(=O)NC[C@H](O)CN1CCOCC1,inactive
11,CN1CCN(c2ccc(Nc3ncc4cc(C#N)c(=O)n(C5CCCC5)c4n3)cc2)CC1,inactive
12,C=CC(=O)Nc1cccc(Nc2nc(Nc3ccc(N4CCN(C(C)=O)CC4)cc3OC)ncc2C(F)(F)F)c1,31.6 µM (active)
13,Cc1ccc(NC(=O)Nc2cc(C(F)(F)F)ccc2F)cc1Nc1ccc2c(c1)NC(=O)/C2=C\c1ccc[nH]1,inactive
14,C[C@@H]1Cc2c([nH]c3ccccc23)[C@@H](c2c(F)cc(/C=C/C(=O)O)cc2F)N1CC(C)(C)F,inactive
15,CN1CCN(CCCNc2ncc(Cl)c(-c3cc4c(C(=O)NC5CC5)cccc4s3)n2)CC1,inactive
16,Nc1ncccc1-c1nc2ccc(-c3ccccc3)nc2n1-c1ccc(C2(N)CCC2)cc1,31.6 µM (active)
17,Cc1nnn(C)c1-c1cnc2c3ccc(C(C)(C)O)cc3n([C@H](c3ccccc3)C3CCOCC3)c2c1,inactive
18,Cc1nc(NC(=O)N2CCC[C@H]2C(N)=O)sc1-c1csc(C(C)(C)C)n1,inactive
19,Cn1ncnc1[C@H]1c2n[nH]c(=O)c3cc(F)cc(c23)N[C@@H]1c1ccc(F)cc1,inactive
20,CNCCN(C)Cc1cn[nH]c1-c1ccc(OC2CC(OCCC3CCOCC3)C2)cc1 (stereo not given),inactive

row,Compound,Potency
1,NCc1ccc(OCCCc2sc(-c3ccc4c(c3)/C(=N/Nc3nc5ccccc5s3)CCC4)nc2C(=O)O)cc1,inactive
2,CCN1C(=O)CNc2ncc(-c3ccc(-c4ncn[nH]4)nc3C)nc21,22.4 µM (active)
3,C[C@@H](Nc1ncnc2[nH]c(-c3ccc(O)cc3)cc12)c1ccccc1,inactive
4,O=C(Nc1ccc2[nH]nc(-c3ccncc3)c2c1)[C@@H]1CCN(CC(=O)N2CCN(c3ccc(-c4ncccn4)cc3)CC2)C1,inactive
5,C=CC(=O)N1CCC[C@H](n2c(=O)n(-c3ccc(Oc4ccccc4)cc3)c3c(N)ncnc32)C1,inactive
6,CNS(=O)(=O)Nc1nccc(Cc2c(C)c3ccc(Oc4ncccn4)cc3oc2=O)c1F,14.1 µM (active)
7,CO[C@H]1/C=C/O[C@@]2(C)Oc3c(C)c(O)c4c(O)c(c(/C=N\N5CCN(C6CCCC6)CC5)c(O)c4c3C2=O)NC(=O)/C(C)=C\C=C\[C@H](C)[C@H](O)[C@@H](C)[C@@H](O)[C@@H](C)[C@H](OC(C)=O)[C@@H]1C,inactive
8,Cn1cc(-c2cc(Oc3cc(F)c(NC(=O)C4(C(=O)Nc5ccccc5)CC4)cc3F)ccn2)cn1,inactive
9,O=C(/C=C/N1C[C@H]2C[C@@H]1CN2c1ccccn1)c1ccccc1O,inactive
10,Nc1cc(COc2c(Cl)cc(C[C@H](N)C(=O)O)cc2Cl)c2oc(-c3ccccc3)nc2c1,inactive
11,NC[C@H]1O[C@H](O[C@H]2[C@H](O)[C@@H](O[C@H]3O[C@H](CO)[C@@H](O)[C@H](N)[C@H]3O)[C@H](N)C[C@@H]2N)[C@H](N)C[C@@H]1O,inactive
12,O=C(CCl)Nc1cccc(NC2=NS(=O)(=O)c3ccccc32)c1,inactive
13,CC/C(=C(/c1ccc(/C=C/C(=O)O)cc1)c1ccc2[nH]ncc2c1)c1ccc(F)cc1Cl,inactive
14,CCN1C(=O)N2Cc3cc(OC)cc(OC)c3[C@@H](C)C=C2C12CCN(Cc1cc(C)cc(C)c1)CC2,inactive
15,CCCc1cc(C)[nH]c(=O)c1CNC(=O)c1cc(-c2ccc(N3CCN(C(C)C)CC3)nc2)cc2c1cnn2C(C)C,inactive
16,CO[C@H]1C[C@@H]2CC[C@@H](C)[C@@](O)(O2)C(=O)C(=O)N2CCCC[C@H]2C(=O)O[C@H]([C@H](C)C[C@@H]2CC[C@@H](OCCO)[C@H](OC)C2)CC(=O)[C@H](C)/C=C(/C)[C@@H](O)[C@@H](OC)C(=O)[C@H](C)C[C@H](C)/C=C\C=CC=C1C,inactive
17,O=c1[nH]nc2c3c(cccc13)NC(CN1Cc3ccccc3C1)=N2,inactive
18,Nc1n[n+]([O-])c2ccccc2[n+]1[O-],inactive
19,Cn1ncc(Cl)c1-c1cc(C(=O)N[C@H](CN)Cc2cccc(F)c2)sc1Cl,inactive
20,COCC(=O)NC/C=C/c1ccc2ncnc(Nc3ccc(Oc4ccc(C)nc4)c(C)c3)c2c1,inactive
